In PubChem BioAssay (NCI):
About 79,000 compounds went through this panel and 15% of them were active in at least one assay; those are over-represented in the sample as a whole. Active and inactive are the calls of the source. Cut-off read from the data, not from the text of the source: active = growth inhibition above about 70%; inactive = the rest.

Experiments:
[1] = NCI Yeast Anticancer Drug Screen. Data for the rad50 strain (AID 155);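 note: 0% = growth of vehicle-only cultures of the same strain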; conditions: S. cerevisiae rad50 strain growth inhibition; at 50.0 µM; active compounds read high
How it was run: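 Growth of the mutant yeast was measured after compound exposure and referenced to vehicle-treated cultures.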

[2] = NCI Yeast Anticancer Drug Screen. Data for the mec2-1 strain (AID 157); conditions: S. cerevisiae mec2-1 strain, at 50.0 µM, active compounds read high
How it was run: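 Test agents were screened against the mec2-1 yeast strain, with defined DNA repair or cell cycle alteration. Growth was scored as inhibition against vehicle-only controls.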

[3] = NCI Yeast Anticancer Drug Screen. Data for the sgs1 mgt1 strain (AID 161);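 note: 0% = growth of cultures given vehicle only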; conditions: S. cerevisiae sgs1 mgt1 strain, at 50.0 µM, active compounds read high
How it was run: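 Genetically altered yeast, compound exposure, growth inhibition relative to vehicle.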

[4] = NCI Yeast Anticancer Drug Screen. Data for the cln2 rad14 strain (AID 165);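 note: 0% = growth equal to vehicle treated cultures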; conditions: S. cerevisiae cln2 rad14 strain, at 50.0 µM, active compounds read high
How it was run: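 Growth of compound-exposed yeast (cln2 rad14 genotype) measured and expressed as inhibition relative to vehicle.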

[5] = NCI Yeast Anticancer Drug Screen. Data for the bub3 strain (AID 167); conditions: S. cerevisiae bub3 mutant strain, at 50.0 µM, active compounds read high
How it was run: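 Whole-cell yeast assay. The mutant strain was incubated with compounds, and growth inhibition was determined by comparison with vehicle-treated cells.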

[6] = NCI Yeast Anticancer Drug Screen. Data for the mlh1 rad18 strain (AID 175); conditions: S. cerevisiae mlh1 rad18 strain growth inhibition; at 50.0 µM; active compounds read high
How it was run: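 In this whole-cell yeast screen, a strain with altered DNA damage repair is challenged with compound, and its growth is measured against matched vehicle-treated controls.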

Measured: growth inhibition

CCCCCCN(CCCCCC)CC(O)c1c(Cl)ccc2ccccc12 (stereo unspecified)
active: [1] 99.1% | [2] 96.5% | [3] 99.3% | [4] 98.6% | [5] 96.4% | [6] 98.5%

COc1ccc(NC(=O)CC(=O)n2nc(C)c(N=Nc3ccccc3C(=O)O)c2C)cc1
inactive: [1] 8.6% | [2] 10.6% | [3] -6.05% | [4] -42.5% | [5] -1.35% | [6] 15.3%

C[n+]1cccc(C(=O)O)c1
inactive: [1] 5.25% | [2] 2.75% | [3] 8.65% | [4] -9.05% | [5] 17.8% | [6] 10.1%

CC(=O)Nc1ccc(/C=C/C(=O)O)cc1
inactive: [1] -38.6% | [2] -30.6% | [3] -21.7% | [4] -6.05% | [5] -31.2% | [6] -30.8%

c1ccc(Oc2nnc3c4ccccc4ccn23)cc1
inactive: [1] 11.4% | [2] -9.55% | [3] 0.1% | [4] -4.4% | [5] 3.9% | [6] -0.35%

Cc1ccc(NCCN)c2c(=O)c3cc(O)ccc3sc12
inactive: [2] 32.3% | [3] 40.4% | [4] 25.1% | [5] 9.65%
active: [1] 86% | [6] 86.7%

c1ccc(N2CCN(c3ccccc3)C2)cc1
inactive: [1] -33.8% | [2] -13.3% | [3] -12.8% | [4] 8.65% | [5] 9.1% | [6] 11.5%

Cn1ncc2c(=O)[nH]c(NCCO)nc21
inactive: [1] 3.3% | [2] 1.25% | [3] 0.9% | [4] -16.9% | [5] 8.7% | [6] 0.4%

NC(N)=NCCCCNCCCN=C(N)N
inactive: [1] -23.2% | [2] -42.8% | [3] 1.55% | [4] 3.35% | [5] -16.4% | [6] -15.7%

CCc1nc2c(c(=O)n(C)c(=O)n2C)n1C
inactive: [1] -2.65% | [2] -4.15% | [3] -8.45% | [4] -3.85% | [5] 2.85% | [6] -7.5%

Nc1nc(Cc2ccccc2)c(CCCNc2ccccc2)c(=O)[nH]1
inactive: [1] -4.95% | [2] 5.05% | [3] 6.45% | [4] -74.3% | [5] 1.75% | [6] -12.8%

O=C(Nc1ccccc1F)c1c(O)nc2sccn2c1=O
inactive: [1] 50.4% | [2] -2.8% | [3] 38.5% | [4] -4.15% | [5] 38.1% | [6] 34%

CN(C)c1ccc([N+](=O)[O-])c2c1CCC2
inactive: [1] 9.7% | [2] -4.55% | [3] 7.25% | [4] 5.6% | [5] 6.85% | [6] 6.55%

CCOC(=O)c1nc2ccccc2nc1NCc1ccc(OC)cc1
inactive: [1] -6.5% | [2] -6.45% | [3] -30.4% | [4] 6.55% | [5] -22.4% | [6] 3.4%

Brc1cc2ccccc2nc1-c1ccccc1
inactive: [1] -2.3% | [2] -7.95% | [3] 1% | [4] -23.4% | [5] 5.05% | [6] 10.1%

Cc1ccc(N=C=S)cc1Cl
inactive: [1] 6.75% | [2] 9.65% | [3] 32.4% | [4] 6.55% | [5] 15.8% | [6] 27.9%

O=C(O)C(Cc1cccs1)(Cc1cccs1)C(=O)O
inactive: [1] -9% | [2] -4.6% | [3] -2.9% | [4] -18.7% | [5] -9.75% | [6] -2.2%

c1ccc(Cn2ccnc2CSCCSCc2nccn2Cc2ccccc2)cc1
inactive: [1] 17.5% | [2] 37.2% | [3] -5.8% | [4] 12.9% | [5] -0.65% | [6] 29.9%

CCOC(=O)C1C(=O)CC1(C)C (stereo unspecified)
inactive: [1] 12.2% | [2] 6.9% | [3] 12.2% | [4] 36% | [5] 25.9% | [6] 21.8%

COc1cccc(N2C(=O)c3c(c4[nH]c5ccccc5c4c4ccc(C(C)(C)C)cc34)C2=O)c1
inactive: [1] -19.2% | [2] -15.1% | [3] -15.4% | [4] 18.3% | [5] -34% | [6] -12.1%

COC(=O)CC12CCCC(C)(CC(=O)N1)C2 (stereo unspecified)
inactive: [1] 16.4% | [2] 1.25% | [3] 12.5% | [4] 15.8% | [5] -4% | [6] -0.5%

O=C1CC(c2ccccc2)S(=O)c2ccccc2N1 (stereo unspecified)
inactive: [1] -7.5% | [2] 5.25% | [3] -9.9% | [4] 26.8% | [5] 11.6% | [6] -1.25%

C=C(C)CNCC(=C)C
inactive: [1] 35.3% | [2] 14.1% | [3] -8.25% | [4] -16.8% | [5] 17.9% | [6] 21.6%

C[N+]1(C)N=C([O-])N(c2ccccc2F)C1=O
inactive: [1] 7.15% | [2] -7.35% | [3] 2.7% | [4] -17.1% | [5] -2.15% | [6] -0.7%

c1ccc(-c2ccc(-c3ccccc3)c(-c3ccc4c(c3)CCC4)c2-c2ccccc2)cc1
inactive: [1] 14.1% | [2] 13.3% | [3] 7.25% | [4] 13.9% | [5] -3.85% | [6] 21.8%

Cc1cc(Cc2cc(C)c(NC(=O)C(=O)C3CCC4=C(SC5C=CC=CC5N4)C3=O)c(C(C)C)c2)cc(C(C)C)c1NC(=O)C(=O)C1CCC2=C(SC3C=CC=CC3N2)C1=O (stereo unspecified)
inactive: [1] -15.8% | [2] -13.6% | [3] -8.1% | [4] 15.2% | [5] 15.3% | [6] -28.1%

CC(O)CN1CCN(CCN(CC(C)O)CC(C)O)CC1 (stereo unspecified)
inactive: [1] -16.1% | [2] -24.2% | [3] -3.7% | [4] -2% | [5] -9.4% | [6] -19.6%

O=[N+]([O-])c1cc([N+](=O)[O-])c(/C=C/c2ccccc2Cl)cc1/C=C/c1ccccc1Cl
inactive: [1] -10.2% | [2] 13.4% | [3] 15.8% | [4] -19.6% | [5] 0.05% | [6] 0.5%

CC(C)NC(=O)c1ccccc1Sc1ccccc1CN(C)C(C)C
inactive: [1] -11.3% | [2] 5.5% | [3] 7.1% | [4] 6.55% | [5] 8.9% | [6] 6.75%

CC(=O)OCC(NC(=O)C(N)CC(=O)O)C(=O)NCC(=O)Oc1ccc([N+](=O)[O-])cc1 (stereo unspecified)
inactive: [1] 13.9% | [2] 15.7% | [3] 11.8% | [4] 12% | [5] 1.9% | [6] 5.75%

Nc1cccc(C(=O)O)c1C(=O)O
inactive: [1] 19.7% | [2] 15.7% | [3] 25% | [4] -1.7% | [5] -4.2% | [6] 20.9%

O=C(NO)/C(CC(=O)c1ccc(O)cc1)=N\O
inactive: [1] -8.9% | [2] -10.4% | [3] -6.9% | [4] -11.2% | [5] -3.7% | [6] 4.7%

CCN(CC)c1ccc(N=C2C=C(C(=O)Nc3ccc(C(=O)O)cc3)C(=O)c3ccccc32)c(C)c1
inactive: [1] -10.2% | [2] -25% | [3] -16.9% | [4] 0.9% | [5] -0.65% | [6] -18.2%

COP(=O)(O)OP(=O)(O)OC
inactive: [1] 1.2% | [2] -29.5% | [3] 25.2% | [4] 6.35% | [5] 13.8% | [6] 16.8%

NC(=O)C[n+]1cccc(C(=O)Nc2ccc(Cl)cc2)c1
inactive: [1] 2.3% | [2] 9.3% | [3] 3.95% | [4] -23.4% | [5] 29.2% | [6] -0.75%

Cc1ccc(S(=O)(=O)C(CCC(=O)c2ccccc2)(CCC(=O)c2ccccc2)[N+](=O)[O-])cc1
inactive: [1] -9.05% | [2] -9.45% | [3] -10% | [4] -26% | [5] -1.5% | [6] 0%
